Our source for the z-score values is PubChem BioAssay.

Activity calls are given as the source filed them.

Assay [1] can be described thus: A549 cell viability effects, profiling panel, calcein-AM fluorescence, 48 h, basal (AID 1162). The settings on record: higher = more signal.
Assay [2] can be described thus: adipocyte viability effects, profiling panel, cell-based, 3T3-L1 adipocytes, calcein-AM fluorescence, 48 h, basal (AID 1163). Particulars: 3T3-L1 adipocytes viability, higher = more signal.
Assay [3] is described as follows: HepG2 cell viability effects, profiling panel, calcein-AM fluorescence, 48 h, basal (AID 1164). Particulars: higher = more signal.
Assay [4] is described as follows: MM1S cell viability effects, profiling panel, calcein-AM fluorescence, 48 h, basal (AID 1165).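 Also: viability of MM1S multiple myeloma cells under basal unstimulated conditions.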 The settings on record: higher = more signal.
Assay [5] is described as follows: basal RPMI8226 viability, no added stimulus, profiling panel, cell-based, calcein-AM fluorescence, 48 h, PK04 Diversity Set (AID 1166).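 Also: cells grown under basal conditions without added stimulus.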 Particulars: RPMI8226 myeloma viability, higher = more signal.
The nature of assay [6]: basal HepG2 mitochondrial membrane potential changes, profiling panel, cell-based, JC-1 fluorescence, 24 h, 100 nL compound (AID 1167). The settings on record: higher = more signal.
The nature of assay [7]: basal 3T3-L1 adipocyte mitochondrial potential changes, profiling panel, cell-based, JC-1 fluorescence, 3T3-L1 adipocytes, 24 h, 100 nL compound (AID 1168). The settings on record: JC-1 mitochondrial fluorescence, higher = more signal, called active from +8 up or from −8 down.
Assay [8] in a line: basal RPMI8226 mitochondrial membrane potential changes, profiling panel, cell-based, JC-1 fluorescence, 24 h, 100 nL compound (AID 1169). Particulars: RPMI8226 myeloma, JC-1 mitochondrial potential fluorescence, higher = more signal.
A short description of assay [9]: basal MM1S mitochondrial membrane potential changes, profiling panel, cell-based, JC-1 fluorescence, 24 h, 100 nL compound (AID 1170). The settings on record: higher = more signal.
A short description of assay [10]: A549 lung cancer cell viability effects, profiling panel, resazurin fluorescence, 24 h, PK04 Diversity Set (AID 1171). Particulars: higher = more signal, called active from +8 up or from −8 down.
Also: test concentration not given here.

Consider `Cc1ccccc1C(O)C1C=CC2C(=O)N(Cc3ccccc3)C(=O)C2N1n1cnnc1` (stereo not given), for which the z-score in [1] is -1.2; in [2], 0.194; in assay [3], -0.734; in assay [4], -0.742; in [5] it was 0.0991; in [6], -0.406. In addition, the z-score in [7] is 0.525 (inactive); in assay [8], -0.0549; in assay [9], -0.806; in assay [10] it was 0.0882 (inactive).
For the compound `O=c1c2ccc(Br)cc2nc(-c2ccccc2)n1Cc1cccc(O)c1`, the z-score in assay [1] is -0.277; in assay [2] it was 1.02; in [3], 0.196; in assay [4], -0.115; in [5], 0.195; in assay [6] it was -0.0225. The z-score is -0.525 (inactive) in [7], 0.385 in assay [8], -0.258 in assay [9] and 0.0972 (inactive) in assay [10].
As to `CCN(CC)c1ccc(N2CC=CC34O[C@@H]5/C=C\CCCOC(=O)C5[C@H]3C(=O)N(CCCCCO)[C@@H]4C2=O)cc1` (stereo not given in full), the z-score was 0.147 in assay [1]; 0.184 in [2]; 0.481 in assay [3]; -0.459 in [4]; -0.711 in assay [5]; -0.589 in assay [6]. The z-score in [7] was -0.267 (inactive); in assay [8], 0.0223; in assay [9], 0.515; in assay [10], 0.0257 (inactive).
Take `CC(C)(C)N1CC=CC23O[C@@H]4C=CCCOC(=O)C4[C@H]2C(=O)N(CCCO)[C@@H]3C1=O` (stereo not given in full): the z-score is 0.28 in [1]; 1.75 in assay [2]; 0.15 in [3]; -0.685 in [4]; -0.783 in assay [5]; -1.26 in [6]. The z-score in [7] was 0.514 (inactive); in assay [8], 0.846; in assay [9], -0.0658; in assay [10], -1.22 (inactive).
As to `COc1ccc([Si](C)(C)[C@H]2[C@H](CCO)O[C@@]3(C(=O)N(Cc4cccc(N5CCOC5=O)c4)c4ccccc43)[C@@H]2C)cc1`, the z-score is -0.162 in assay [1]; -0.824 in assay [2]; -0.925 in [3]; -2.43 in assay [4]; -3.25 in [5]; -0.0995 in [6]. The z-score in assay [7] is 2.01 (inactive); in assay [8], -1.09; in [9], -1.79; in assay [10], -2.22 (inactive).
In the case of `C=CCN1C(=O)[C@@]2(O[C@@H](CCn3cc([C@H](O)c4ccccc4)nn3)[C@H]([Si](C)(C)c3ccc(OC)cc3)[C@H]2C)c2cc(NC(=O)c3ccc(OC)cc3)ccc21`, the z-score in assay [1] was -0.219; in assay [2], -0.143; in [3], -0.671; in [4], -1.84; in [5], -1.69; in assay [6], -0.117. For the same compound, the z-score in assay [7] is -1.06 (inactive); in assay [8], -0.991; in assay [9], -0.641; in assay [10], -2.43 (inactive).
For `[N-]=[N+]=NCc1ccccc1[C@H]1OC(c2ccc(OCCCO)cc2)=N[C@@]1(Cc1ccccc1N=[N+]=[N-])C(=O)N1CCCCC1`, the z-score is -0.457 in assay [1]; -0.5 in assay [2]; -0.536 in [3]; -2.14 in [4]; -2.79 in assay [5]; 1.06 in assay [6]. Moreover, the z-score in assay [7] was 0.0871 (inactive); in assay [8], -0.978; in assay [9] it was -1.76; in assay [10], -0.409 (inactive).
On to `C/C=C/[C@@H](CCn1cc([C@H](O)c2ccccc2)nn1)[Si](C)(C)c1ccc(OC)cc1`, for which the z-score is -0.536 in assay [1]; 0.485 in [2]; -0.713 in assay [3]; -2.9 in assay [4]; -3.1 in assay [5]; -1.13 in assay [6]. Also, the z-score is -0.255 (inactive) in assay [7], -0.268 in [8], -0.462 in [9] and 0.372 (inactive) in assay [10].
As to `CC(C)C[C@H]1NC(=O)[C@H](C)NC(=O)[C@@]23C(=O)N[C@@H](Cc4ccccc4)C2[C@H](C)[C@@]2(C)O[C@H]2C3/C=C/C/C=C\CNC1=O` (stereo not given in full), the z-score in assay [1] is -0.0541; in [2] it was 0.392; in assay [3], -0.17; in assay [4] it was -0.36; in [5], -0.659; in [6] it was -0.482. Further, the z-score in assay [7] was -0.752 (inactive); in [8] it was -0.0616; in [9], 1.34; in assay [10], -0.271 (inactive).
On to `CCCc1cc2c(n1Cc1ccc(OC)cc1)C(C)C1CN(C(=O)c3ccccc3)C(C)(C(=O)OC)C21` (stereo not given), for which the z-score in [1] is -0.923; in [2], 0.431; in [3], -0.815; in assay [4], -2.74; in assay [5], -4.66; in assay [6] it was 2.08. The z-score was -1.82 (inactive) in [7], -0.157 in assay [8], -1.61 in assay [9] and -0.535 (inactive) in assay [10].
Consider `CC(C)(C)OC(=O)CC[C@]1(C(=O)O)COC(c2ccc(OCCCO)cc2)=N1`, for which the z-score in assay [1] is -0.0651; in [2], -2.83; in assay [3] it was 0.218; in assay [4] it was -0.97; in [5] it was 0.151; in [6] it was -0.924. The z-score in assay [7] is -0.564 (inactive); in assay [8], -0.812; in assay [9], 0.148; in assay [10], -0.135 (inactive).
For `COC(=O)C(CC#Cc1ccc2c(c1)[C@]1(C(=O)N2)[C@H](c2ccc(O)cc2)N2[C@H](c3ccccc3)[C@H](c3ccccc3)OC(=O)[C@H]2[C@@H]1C(N)=O)C(=O)OC`, the z-score in [1] is 1.43; in assay [2] it was -0.0866; in assay [3], 0.188; in [4], 0.244; in assay [5], 0.728; in assay [6], 1.44. Moreover, the z-score was 0.673 (inactive) in assay [7], -0.846 in assay [8], -0.0448 in assay [9] and 1.42 (inactive) in assay [10].
Regarding `[N-]=[N+]=NCc1ccccc1C[C@]1(C(=O)NCCN2CCOCC2)COC(c2ccc(OCCCO)cc2)=N1`, the z-score was 1.18 in assay [1]; -0.487 in assay [2]; 0.652 in assay [3]; 0.689 in assay [4]; -0.699 in [5]; 2.24 in [6]. Besides, the z-score was 0.498 (inactive) in assay [7], -0.218 in assay [8], -1.05 in assay [9] and 0.169 (inactive) in [10].
Turning to `CC1C=C(CCCO)C=C(C(=O)OCCS(C)(=O)=O)C(C(=O)OCCS(C)(=O)=O)=CN1Cc1cccc(OC(F)(F)F)c1` (stereo not given), the z-score is 0.114 in assay [1]; 0.606 in assay [2]; 1.23 in [3]; -0.289 in assay [4]; -0.226 in assay [5]; 1.27 in assay [6]. Further, the z-score in assay [7] was -0.63 (inactive); in assay [8], 0.186; in assay [9], -0.0273; in assay [10] it was -0.0746 (inactive).
For the compound `CCOC(=O)C1=CCC(c2cccc(Cl)c2)O1` (stereo not given), the z-score in [1] is -1; in assay [2], 0.464; in assay [3] it was -0.531; in [4] it was -0.488; in [5] it was -1.15; in assay [6], -0.454. For the same compound, the z-score is -0.627 (inactive) in assay [7], 0.96 in [8], -0.472 in [9] and 1.16 (inactive) in assay [10].
